In PubChem BioAssay (NCATS):
Records with an inconclusive call do not appear. Active and inactive are the calls of the source. Calls follow the shape of the dose curve; as a rule, active = well fitted curve in the direction sought with a large enough effect; inconclusive = small, poorly fitted or top-dose-only effect, or another doubt; inactive = no such curve, though single readings can be large; an effect the other way counts as inactive or inconclusive. *1 amine or outer side, *2 acyl side, *3 side chain or, on linkers, in order; H or OH if unused. Where a SMILES comes first, the peptide text is derived from it. Bridges are numbered along the chain shown (N, C = ends). [ ]: non-standard residue; d: D form. The star is where a group is joined. ξ: configuration not given here. X10 = NC1=NCCC(C(N[*:1])C(=O)[*:2])N1; ΔAla(3-NHCONH2) = NC(=O)NC=C(N)C(=O)O; ξβ3hOrn = NCCCC(N)CC(=O)*; Dap = NC[CH](N)C(=O)O

Legend:
[1] = tested on: MCC-13; assay: qHTS assay to identify novel small-molecules to repurpose for Merkel cell carcinoma treatment (AID 1296009); details: MCC and control cell lines, CellTiter-Glo viability, 72 h; series mostly up to 46 µM; also: nearly all actives have a fitted effect of over 60% in size
Summary of the method: (§1)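 Cell viability measured by CellTiter-Glo following 72 hr compound treatment at 37 degree celsius, with NPC and MIPE libraries tested in 8- and 11-point concentration series.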

[2] = tested on: MCC-26; assay: as above; details: MCC and control cell lines, CellTiter-Glo viability, 72 h; series mostly up to 46 µM
Summary of the method: as §1

[3] = tested on: MKL-1; assay: as above; details: MCC and control cell lines, CellTiter-Glo viability, 72 h; series mostly up to 46 µM
Summary of the method: as §1

[4] = tested on: MKL-2; assay: as above; details: MCC and control cell lines, CellTiter-Glo viability, 72 h; series mostly up to 46 µM
Summary of the method: as §1

[5] = tested on: UISO; assay: as above; details: MCC and control cell lines, CellTiter-Glo viability, 72 h; series mostly up to 46 µM
Summary of the method: as §1

[6] = tested on: WaGa; assay: as above; details: MCC and control cell lines, CellTiter-Glo viability, 72 h; series mostly up to 46 µM
Summary of the method: as §1

[7] = tested on: C33A; assay: Primary qHTS to identify gynecologic anti-cancer compounds using libraries of approved drugs and bioactive compounds (AID 1345084); details: Gynecologic cancer cell panel viability, ATPlite luminescence, 48 h; series mostly up to 57.5 µM; also: nearly all actives have a fitted effect of over 55% in size
Summary of the method: (§2)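 Five-point cytotoxicity, 48 h drug exposure at 37 C, 5% CO2, on cells seeded 16 h beforehand. ATP content read by ATPlite luminescence.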

[8] = tested on: CAOV3; assay: as above; details: Gynecologic cancer cell panel viability, ATPlite luminescence, 48 h; series mostly up to 57.5 µM
Summary of the method: as §2

[9] = tested on: CASKI; assay: as above; details: Gynecologic cancer cell panel viability, ATPlite luminescence, 48 h; series mostly up to 57.5 µM
Summary of the method: as §2

[10] = tested on: Es-2; assay: as above; details: Gynecologic cancer cell panel viability, ATPlite luminescence, 48 h; series mostly up to 57.5 µM
Summary of the method: as §2

[11] = tested on: HeLa; assay: as above; details: Gynecologic cancer cell panel viability, ATPlite luminescence, 48 h; series mostly up to 57.5 µM
Summary of the method: as §2

[12] = tested on: Hek293T; assay: as above; details: Gynecologic cancer cell panel viability, ATPlite luminescence, 48 h, control line for the selectivity index; series mostly up to 57.5 µM
Summary of the method: as §2

[13] = tested on: JEG-3; assay: as above; details: Gynecologic cancer cell panel viability, ATPlite luminescence, 48 h; series mostly up to 57.5 µM
Summary of the method: as §2

[14] = tested on: OV90; assay: as above; details: Gynecologic cancer cell panel viability, ATPlite luminescence, 48 h; series mostly up to 57.5 µM
Summary of the method: as §2

[15] = tested on: PA-1; assay: as above; details: Gynecologic cancer cell panel viability, ATPlite luminescence, 48 h; series mostly up to 57.5 µM
Summary of the method: as §2

[16] = tested on: Tov-21-G; assay: as above; details: Gynecologic cancer cell panel viability, ATPlite luminescence, 48 h; series mostly up to 57.5 µM
Summary of the method: as §2

[17] = tested on: Tov112D; assay: as above; details: Gynecologic cancer cell panel viability, ATPlite luminescence, 48 h; series mostly up to 57.5 µM
Summary of the method: as §2

[18] = tested on: SKOV3; assay: as above; details: Gynecologic cancer cell panel viability, ATPlite luminescence, 48 h; series mostly up to 57.5 µM
Summary of the method: as §2
% is scaled to controls: 0 for no effect and ±100 for the full control effect.

C[C@H]1C[C@H](O)c2ccsc2S1(=O)=O
inactive: Potency [1] | Potency [2] | Potency [3] | Potency [4] | Potency [5] | Potency [6] | Potency [7] | Potency [8] | Potency [9] | Potency [10] | Potency [11] | Potency [12] | Potency [13] | Potency [14] | Potency [15] | Potency [16] | Potency [17]

C=C(C)C(=O)OCC(O)CO (stereo not drawn)
inactive: Potency [1] | Potency [2] | Potency [3] | Potency [4] | Potency [5] | Potency [6] | Potency [7] | Potency [8] | Potency [10] | Potency [11] | Potency [12] | Potency [13] | Potency [14] | Potency [15] | Potency [18] | Potency [16] | Potency [17]

CN1C(=O)c2ccccc2C1=O
inactive: Potency [1] | Potency [2] | Potency [3] | Potency [4] | Potency [5] | Potency [6] | Potency [7] | Potency [8] | Potency [9] | Potency [10] | Potency [11] | Potency [12] | Potency [14] | Potency [15] | Potency [16] | Potency [17]

Cc1nc(C2CCCCC2)c(-c2ccc(S(N)(=O)=O)c(F)c2)o1
inactive: Potency [1] | Potency [2] | Potency [3] | Potency [4] | Potency [5] | Potency [6] | Potency [7] | Potency [8] | Potency [9] | Potency [10] | Potency [11] | Potency [12] | Potency [13] | Potency [14] | Potency [15] | Potency [16] | Potency [17]

c1ccc2occc2c1
inactive: Potency [1] | Potency [2] | Potency [3] | Potency [4] | Potency [5] | Potency [6] | Potency [7] | Potency [8] | Potency [9] | Potency [10] | Potency [11] | Potency [12] | Potency [13] | Potency [14] | Potency [15] | Potency [16] | Potency [17]

COC(=O)c1ccc(NC(C)=O)cc1OC
inactive: Potency [1] | Potency [2] | Potency [3] | Potency [4] | Potency [5] | Potency [6] | Potency [7] | Potency [9] | Potency [10] | Potency [11] | Potency [12] | Potency [13] | Potency [14] | Potency [15] | Potency [18] | Potency [16] | Potency [17]

NCCCC(N)CC(=O)NCC1NC(=O)C(CO)NC(=O)C(N)CNC(=O)C(C2CCN=C(N)N2)NC(=O)C(=CNC(N)=O)NC1=O (stereo not drawn) (H-[Dap]S[Dap](ξβ3hOrn)[ΔAla(3-NHCONH2)][X10]; lactam 1-C; configuration not given here)
inactive: activity change, negative = cytotoxicity [1] 7.39% [at 0.597 µM] | activity change, negative = cytotoxicity [2] 12.9% [at 0.597 µM] | activity change, negative = cytotoxicity [3] 3.4% [at 0.597 µM] | activity change, negative = cytotoxicity [4] 1.36% [at 0.597 µM] | activity change, negative = cytotoxicity [5] 24.3% [at 0.597 µM] | activity change, negative = cytotoxicity [6] 13.5% [at 0.597 µM] | activity change, negative = cytotoxicity [7] 15.1% [at 0.462 µM] | activity change, negative = cytotoxicity [8] 10.4% [at 0.462 µM] | activity change, negative = cytotoxicity [9] 9.08% [at 0.462 µM] | activity change, negative = cytotoxicity [10] -0.941% [at 0.462 µM] | activity change, negative = cytotoxicity [11] -1.14% [at 0.462 µM] | activity change, negative = cytotoxicity [12] -1.45% [at 0.462 µM] | activity change, negative = cytotoxicity [13] 1.16% [at 0.462 µM] | activity change, negative = cytotoxicity [14] -2.62% [at 0.462 µM] | activity change, negative = cytotoxicity [15] 8.19% [at 0.462 µM] | activity change, negative = cytotoxicity [16] 4.2% [at 0.462 µM] | activity change, negative = cytotoxicity [17] 4.39% [at 0.462 µM]

Nc1c(I)cc(I)c(C(=O)N(CCC(=O)O)c2ccccc2)c1I
inactive: Potency [1] | Potency [2] | Potency [3] | Potency [4] | Potency [5] | Potency [6] | Potency [7] | Potency [8] | Potency [9] | Potency [10] | Potency [11] | Potency [12] | Potency [13] | Potency [14] | Potency [15] | Potency [16] | Potency [17]

Cc1ccc(O)cc1
inactive: Potency [1] | Potency [2] | Potency [3] | Potency [4] | Potency [5] | Potency [6] | Potency [7] | Potency [8] | Potency [9] | Potency [10] | Potency [11] | Potency [12] | Potency [13] | Potency [14] | Potency [15] | Potency [16] | Potency [17]

CCCCNc1ccc(C(=O)OCCN(CC)CC)cc1
inactive: Potency [1] | Potency [2] | Potency [3] | Potency [4] | Potency [5] | Potency [6] | Potency [7] | Potency [8] | Potency [10] | Potency [11] | Potency [12] | Potency [13] | Potency [14] | Potency [15] | Potency [16] | Potency [17]

CCOc1ncc(F)c(=O)[nH]1
inactive: Potency [1] | Potency [2] | Potency [3] | Potency [4] | Potency [5] | Potency [6] | Potency [7] | Potency [9] | Potency [10] | Potency [11] | Potency [12] | Potency [13] | Potency [14] | Potency [15] | Potency [18] | Potency [16] | Potency [17]

CCC(C(=O)NC(=O)NC(C)=O)c1ccccc1 (stereo not drawn)
inactive: Potency [1] | Potency [2] | Potency [3] | Potency [4] | Potency [5] | Potency [6] | Potency [7] | Potency [8] | Potency [9] | Potency [10] | Potency [11] | Potency [12] | Potency [13] | Potency [14] | Potency [15] | Potency [16] | Potency [17]

Cc1ccc(Cl)c(OCC(O)CNC(C)(C)C)c1 (stereo not drawn)
inactive: Potency [1] | Potency [2] | Potency [3] | Potency [4] | Potency [5] | Potency [6] | Potency [7] | Potency [8] | Potency [9] | Potency [10] | Potency [11] | Potency [13] | Potency [14] | Potency [18]

OCCc1ccccc1
inactive: Potency [1] | Potency [2] | Potency [3] | Potency [4] | Potency [5] | Potency [6] | Potency [7] | Potency [8] | Potency [9] | Potency [10] | Potency [11] | Potency [12] | Potency [13] | Potency [15] | Potency [18] | Potency [16] | Potency [17]

CC(C)C(C)(C)C(C)(C)C(C)(C)S
inactive: Potency [1] | Potency [2] | Potency [3] | Potency [4] | Potency [5] | Potency [6] | Potency [7] | Potency [8] | Potency [9] | Potency [10] | Potency [11] | Potency [12] | Potency [14] | Potency [16] | Potency [17]
